From PubChem BioAssay AID2544 (Sanford-Burnham Center for Chemical Genomics, 2010)
In all, about 330,000 compounds went through this assay and about 390 (0.12%) were called active.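 The calls were made as follows: active = inhibition reaching a set limit with compound at 10 µM in the primary screen (cut at about 35% in these data); inactive = the rest.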 Shown is part of a subset that was picked to be rich in actives.

molecular target: Intestinal-type alkaline phosphatase (Homo sapiens) (UniProt P09923); test: blockers of intestinal alkaline phosphatase activity – biochemical, luminescence, uHTS, primary screen (AID 2544); conditions: purified IAP, CDP-Star luminescence, 30 min; at 10 µM; stronger effect = higher value;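 also: plate controls were DMSO wells with enzyme for no effect and no-enzyme buffer wells for full effect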
Sequence (P09923 whole entry, looked up): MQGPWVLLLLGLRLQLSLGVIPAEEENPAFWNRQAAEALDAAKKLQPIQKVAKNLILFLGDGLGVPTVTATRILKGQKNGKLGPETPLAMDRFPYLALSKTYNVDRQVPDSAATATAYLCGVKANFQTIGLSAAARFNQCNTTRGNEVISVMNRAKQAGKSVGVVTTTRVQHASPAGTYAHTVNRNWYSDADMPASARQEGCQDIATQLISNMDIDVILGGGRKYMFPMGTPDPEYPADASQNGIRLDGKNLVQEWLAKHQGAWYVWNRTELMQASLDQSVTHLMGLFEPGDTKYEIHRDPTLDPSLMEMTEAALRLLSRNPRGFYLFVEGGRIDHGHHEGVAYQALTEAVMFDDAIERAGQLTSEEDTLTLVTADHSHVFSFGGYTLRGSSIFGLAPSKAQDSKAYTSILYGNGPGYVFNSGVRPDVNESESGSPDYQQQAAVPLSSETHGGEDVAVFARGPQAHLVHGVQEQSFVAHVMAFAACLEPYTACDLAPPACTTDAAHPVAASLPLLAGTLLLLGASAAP

inhibition, active:
Cc1ccc2c(c1)nnc1nnc(SCC(=O)O)n12 36.1%
O=C(NCCN1CCOCC1)[C@H](Cc1ccccc1)N1C(=O)c2ccccc2C1=O 41.1%
COc1c(O)cc2oc(-c3ccc(O)c(O)c3)cc(=O)c2c1O 40.1%
CCN1/C(=C\c2ccc3ccccc3[n+]2CC)Sc2cc(C)ccc21 39.8%
COCCSc1nnc(NC(=O)CCS(=O)(=O)Cc2ccccc2)s1 35.1%
COc1cc(/C=C2/SC(=S)N(Cc3ccccc3)C2=O)cc(OC)c1O 39.3%

inhibition, inactive:
O=C(CN(C(=O)c1csnn1)c1ccc(Br)cc1)NC1CCCC1 -3.8%
CCOC(=O)c1[nH]cnc1C(=O)NC1CCCCC1 -28.7%
CN(Cc1ccccc1Cl)C(=O)C1CCC(=O)N(CCc2cccc(F)c2)C1 (stereo not given) -4.4%
CC1(C)O[C@@H]2[C@H](O1)[C@@H](COS(=O)(=O)O)O[C@H]2n1cnc2c(=O)[nH]cnc21 -9%
Cc1ccc(OCCNC(=O)CNC(=O)c2ccc(C)c(C)c2)cc1 -7.8%
Cc1cc(C)c(SCCc2ccncc2)c(C)c1 -12.6%
COc1ccc(CNC(=O)/C(C#N)=C/c2cccc(OC)c2OC)cc1 -1.8%
CCCCc1nc(NCCN)c(C#N)c2c1CSC(C)(C)C2 6.8%
CCOCc1nnc(NC(=O)CCS(=O)(=O)Cc2ccccc2)s1 -9.2%
COC(=O)[C@H](C(C)C)n1c(C)c(C(C)=O)c(C(C)=O)c1C -6.9%
COc1cc2c(cc1OC)C(C(=O)NCc1ccco1)C1c3ccccc3CCN1C2=O (stereo not given) -2.9%
Cc1cc(-c2nnc(SCC(=O)Nc3ccc(F)cc3)n2N)n[nH]1 -8.7%
Cc1ccn2c(=O)c(C(=O)NCCC3=CCCCC3)c(O)nc2c1 6.8%
Cc1ccc2cccc(S(=O)(=O)N3CCN(c4ccccc4F)CC3)c2n1 22.1%
Cc1ccc(-n2c(C)nnc2SCC(=O)NC2CC2)cc1 -12.6%
CCCCC(=O)Nc1ccccc1N1CCN(c2ccc(F)cc2)CC1 -6.3%
Cc1ccc(-n2ncc3c(Nc4cccc(C(=O)O)c4)ncnc32)cc1 17.6%
Cc1cc2ccccn2c1C(=O)c1cccc(F)c1 18.3%
CC(=O)Nc1ccc(S(=O)(=O)NCC(=O)OCC(=O)c2ccc[nH]2)cc1 5.4%
COc1cccc(C(=O)n2ccc(-c3cccs3)n2)c1 0.5%
O=C(NCc1ccco1)c1ccc(Cn2c(=O)c3sccc3n(Cc3ccc(F)cc3)c2=O)cc1 1.3%
COc1cccc(CNS(=O)(=O)c2csc(C(N)=O)c2)c1 13.3%
Cc1c(C(=O)OC(C)C)sc(NC(=O)c2cccnc2)c1C#N -1.7%
O=C(CN1C(=O)NC(Cc2c[nH]c3ccccc23)C1=O)Nc1ccccc1C(F)(F)F (stereo not given) -22.4%
Cc1ccc(S(=O)(=O)CCC(=O)OCC(=O)N(C)C2CCS(=O)(=O)C2)cc1 (stereo not given) -12.8%
CCOC(=O)Cc1csc(NC(=O)CN(C)S(=O)(=O)c2ccc3c(c2)CCC(=O)N3)n1 -6.4%
CN1CCN(CC(=O)C23CC4CC(CC(C4)C2)C3)CC1 4.5%
CC(C)(C)c1ccc(/C=C2\Oc3c(ccc(O)c3CN3CCN(CCO)CC3)C2=O)cc1 8.9%
O=C(Nc1cc(S(=O)(=O)N2CCOCC2)ccc1OCC(F)(F)F)c1ccc(N2CCCC2=O)cc1 2.5%
CN(C(=O)COc1nnc(-c2cccs2)c(-c2cccs2)n1)c1ccccc1 -23.1%
CC(Oc1ccccc1)C(=O)NN1Cc2ccccc2C1=N (stereo not given) -9.2%
CCS(=O)(=O)N1CCC(N2CCN(c3ccccc3)CC2)CC1 15%
CCn1c(C)nc2c1C(=O)c1ccccc1C2=O 1.5%
Cc1ccc(N(CC(=O)NCC2CCCO2)C(=O)CNS(=O)(=O)c2ccc(Cl)cc2)cc1 (stereo not given) 6.2%
Cc1cc(C)c2c(n1)sc1c(=O)n(-c3ccccc3)c(=O)[nH]c12 5.6%
CCOCCCN(C(=O)Cn1nnc(-c2ccc(OC)c(OC)c2)n1)C(CC)C(=O)NC1CCCC1 (stereo not given) -21.9%
OCCC#Cc1ccc(CN2CCN(Cc3ccsc3)C(CCO)C2)cc1 (stereo not given) 12.2%
COc1cccc(/C=C2/SC(=S)N(CC(=O)NC3C=CS(=O)(=O)C3)C2=O)c1 (stereo not given) -52%
CC1(C)OC(=O)C(=CNC(CO)C(=O)O)C(=O)O1 (stereo not given) 4.1%
O=C1N(c2ccc(Cl)cc2)C(c2ccc(Cl)cc2)N2CCCN12 (stereo not given) 0.2%
CCn1nnnc1SCC(=O)c1ccc(C)cc1C -4%
Nc1nnc(SCC(=O)NCC(=O)Nc2ccc(F)c(F)c2F)s1 -11.7%
O=C(NNC1=C(C(=O)C(F)(F)F)CCC1)c1ccncc1 -34.2%
C=CCn1c(=S)sc2c(=O)[nH]c(C)nc21 -10.3%
CSc1ccc(S(=O)(=O)Nc2cccc(F)c2)cc1 7%
CS(=O)(=O)N(CC(=O)N1CCOCC1)c1cccc(Cl)c1Cl -16.2%
CCc1cc(CNC(=O)CC2C(=O)NCCN2CC2CCCCC2)on1 (stereo not given) -7.8%
COc1cccc(CNC(=O)C2CC(=O)N(C3CCCCCCC3)C2)c1 (stereo not given) -15%
COc1ccc(CN2CCC(c3nc4ccc(Cl)cc4[nH]3)CC2)cc1 -27.1%
Cc1nc(-c2ccc(F)cc2)c(CC(=O)Nc2cc(S(=O)(=O)N3CCCCC3)ccc2C)s1 -13.3%
CCc1ccccc1NC(=S)N(CCN1CCCCCC1)Cc1ccco1 -3.8%
Oc1ccc(CNc2ccccc2O)cc1 -0.8%
Cn1c(=O)c2c(nc(N/N=C/c3cccs3)n2Cc2ccc(Br)cc2)n(C)c1=O -142%
CCOC(=O)c1cc2c(nc1NC(=S)Nc1ccccc1)CC(C)(CC)OC2 (stereo not given) -6.3%
